Bioassay records as filed in PubChem BioAssay.
AMA1-RON2 inh: disrupts binding of P. falciparum AMA1 to RON2; AlphaScreen AMA1-biotinylated RON2 peptide binding; Potency, µM (doses to about 58.2 µM), inactives show top-dose activity change, negative = inhibition, most hits filed as inhibitors; 360,000 tested, 0.2% active;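 further: 0% = vehicle wells and -100% = peptide control; nearly all actives have a fitted effect of over 45% in size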
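AMA1 (3D7) with his tag at 25 nM final met compounds first, then biotinylated RON2 peptide at 25 nM; detection used donor plus acceptor beads, 10 µg/mL apiece, read by AlphaScreen after 30 min at room temperature.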
Pf growth 96h: P. falciparum growth inhibition at 96 hours; Potency, µM (titrated, usually from 28.7 µM), inactives show top-dose activity change, negative = inhibition, hits mostly inhibitors; 320,000 tested, 6.9% active; P. falciparum luciferase reporter growth, 96 h; AID 504834; further: on the % scale 0 is the no-effect control and ±100 the full control effect
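Two parasite generations (96 h, 37 C, 5% CO2) of compound exposure in infected erythrocytes (0.05% parasitemia, 2% hematocrit). Luciferase-reporter P. falciparum; decreased luminescence indicates inhibited growth, aimed at apicoplast-acting delayed death.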
Pf growth 48h: inhibits P. falciparum growth in the first generation, 48 h; P. falciparum luciferase growth in erythrocytes, 48 h; 310,000 tested, 5.9% active; Potency, µM (titrated, usually from 28.7 µM), for inactives: at the top dose activity change, negative = inhibition, usual class: inhibitors; further: on the % scale 0 is the no-effect control and ±100 the full control effect
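Here the parasites carry a stable luciferase gene and grow inside erythrocytes in Albumax-based RPMI medium with compound for one erythrocytic cycle. Activity is scored as loss of luminescent signal.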
NS1 function inh: influenza NS1 inhibition | Potency, µM (doses to about 46.1 µM), inactives show at the top dose activity, positive = more growth | 270,000 tested, 0.4% active | AID 2326; calls by dose curve; further: actives are rising curves; nearly all actives have a fitted effect of over 50% in size
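Read-out: OD600 growth recovery of NS1-expressing budding yeast. Cells grown overnight at 30C in -URA glucose medium, washed, resuspended and diluted 1:100 in 2% galactose assay medium, pH 6.0. Same strain lacking NS1 served as positive control.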
Sm TGR inh: S. mansoni TGR enzyme inhibition | purified TGR, DTNB reduction, TNB absorbance 405 nm | Potency, µM (titrated, usually from 114 µM), for inactives: at the top dose activity change, negative = inhibition, hits mostly inhibitors | AID 485364 | 360,000 tested, 3% active; further: on the % scale 0 is the no-effect control and ±100 the full control effect; nearly all actives have a fitted effect of over 60% in size
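First, TGR (20 nM dispensed) and NADPH were mixed with compound. Second, a 15 min room-temperature incubation followed. Third, further NADPH and then DTNB were added to start the reaction. Finally, TNB absorbance was monitored kinetically.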
Starred values were filed as active, the others as inactive; i = inactive; ? = inconclusive; / = no result given; ! = repeats disagree; [ ] = remark or other dose. Shown are actives, neighbours in structure and some others; about 11% of the full set was active somewhere. Unless noted, the call rests on the fitted dose curve; in most records, active means well fitted curve in the direction sought with a large enough effect; inconclusive means small, poorly fitted or top-dose-only effect, or another doubt; inactive means no such curve, though single readings can be large; an effect the other way counts as inactive or inconclusive. Potency means the concentration at half of the fitted maximal effect.

SMILES	AMA1-RON2 inh	Pf growth 96h	Pf growth 48h	NS1 function inh	Sm TGR inh
Clc1ccc(OCCn2ccnc2)c(Cl)c1	-16%	19%	?	-46%	-14%
Cc1ccc2c(c1)NC(=O)C(CC(=O)Nc1cc(Cl)ccc1C)O2 (stereo not given)	/	/	/	/	3%
CCN(C(=O)COC(=O)c1cc(-c2ccc(C)o2)nc2ccccc12)C1CCS(=O)(=O)C1 (stereo not given)	9%	95%	41%	/	25µM*
Cn1c(SCC(=O)N2CCN(c3ccccc3)CC2)nnc1-c1c[nH]c2ccccc12	-11%	7.4µM*	/	13%	-2%
CN(Cc1ccccc1)CC(O)COc1ccc(CNCc2ccc(Cl)s2)cc1 (stereo not given)	-13%	?	5.9µM*	5%	-2%
Cc1ncsc1C(=O)N1N=C2/C(=C/c3ccc(N4CCOCC4)cc3)CCCC2C1c1ccc(N2CCOCC2)cc1 (stereo not given)	-17%	5.2µM*	?	8%	-14%
O=C(NCc1ccco1)c1nc2c(nnn2Cc2ccccc2Cl)c(=O)[nH]1	19%	0%	9.3µM*	11%	-15%
COC(=O)c1ccc(NC(=O)CCn2cnnn2)c(C)c1	/	/	/	/	4%
Cc1ccc(Cn2cc(C(=O)c3ccc(F)cc3)c(=O)c3cc4c(cc32)OCCO4)cc1	-14%	12µM*	-25%	3%	2%
COc1ccc([N+](=O)[O-])c(OC)c1C(=O)NC(=O)Nc1nc(C)nc(C)n1	-7%	9%	13%	3%	-21%
COc1ccc(NC(=O)C[C@H]2C(=O)N(C3CCCCC3)C[C@@H]2CSC)cc1	9%	/	/	/	/
COc1ccc(C(CCN2CCOCC2)c2c(OC)cc(OC)c3c(C)cc(=O)oc23)cc1 (stereo not given)	-5%	?	?	2%	0%
CCCCC[C@]12Cc3ccccc3C(O1)c1c(cc(C)oc1=O)O2	/	0.67µM*	23%[5.75 µM]	0%	8%[22.9 µM]
C#CCOCCOCCOCCNc1nc(N2CCN(C(=O)[C@H]([C@@H](C)CC)n3cc([C@@H](N)CC(C)C)nn3)CC2)nc(N2CCN(C(=O)[C@H](Cc3cc4ccccc4[nH]3)n3cc([C@@H](N)C(C)CC)nn3)CC2)n1 (stereo not given in full)	/	1.2µM*	4.7µM*	-8%	?
CCOC(=O)N1CCN(C(=O)Cn2nc(-c3ccc(Cl)cc3)ccc2=O)CC1	7%	-10%	49%	3%	12%
COc1ccc(C2(c3ccc(OC)cc3)NC(=O)N(CC(=O)NC(C)C)C2=O)cc1	2%	9%	23%	4%	7%
Cc1c(Cl)cccc1NC(=S)N=Nc1c(O)n(CN2CCOCC2)c2ccccc12	27%	414%	3.7µM*	-28%	0%
Cc1ccc(OCC(=O)N/N=C/C=C/c2ccco2)c(Br)c1	68%	-15%	-1%	5%	28µM*
CCCc1cc(N2CCCC2)n2nc(C)c(-c3ccccc3)c2n1	26%	?	?	-11%	7%
CSCCC(NS(=O)(=O)c1ccc(C)cc1)C(=O)NC1CCCCC1 (stereo not given)	-14%	-30%	-1%	/	18%
Cc1cc(C)c2oc(C(=O)Nc3ccc(S(=O)(=O)N4CCCCC4)cc3)cc(=O)c2c1	/	/	/	/	4%
COc1ccc2c(C)cc(SCC(=O)N3CCOCC3)nc2c1	10%	0.19µM*	3%	-12%	-20%
O=C(CN1C(=O)C2(SCC(=O)N2c2cccc(F)c2)c2ccccc21)NCCc1ccccc1 (stereo not given)	/	/	/	/	-3%
Cc1nn2c(N3CCOCC3)cc(C(C)C)nc2c1-c1ccccc1	16%	-10%	-10%	-3%	16%
CC(=O)c1ccc(S(=O)(=O)Nc2cccc(-c3ccc4nncn4n3)c2)cc1	4%	-26%	?	7%	0%
SMILES	AMA1-RON2 inh	Pf growth 96h	Pf growth 48h	NS1 function inh	Sm TGR inh
C/C(=N\NC(=O)c1cc(-c2ccccn2)nc2ccccc12)c1cccc([N+](=O)[O-])c1	0%	10µM*	?	/	14%
CC(C)c1ccc(C2c3c(-c4ccccc4O)n[nH]c3C(=O)N2Cc2ccncc2)cc1 (stereo not given)	/	/	/	/	3%
CCOC(=O)c1sc(NC(=O)CC(C)c2ccccc2)nc1C (stereo not given)	-4%	70%	-40%	27%	3%
CSc1ccccc1C(=O)OCC(=O)N1CCCCCC1	7%	/	/	/	/
COc1cccc(C(N)CC(=O)O)c1 (stereo not given)	/	8.3µM*	15%	6%	-22%
O=C(Nc1ccc([N+](=O)[O-])cn1)c1cc(-c2cccc(Cl)c2)nc2ccccc12	-1%	-21%	2.1µM*	12%	1%
Cc1nc(C(=O)N2CCc3c([nH]c4ccccc34)C2c2ccccn2)cs1 (stereo not given)	4%	-14%	18%	5%	-25%
CCCCCCCCNC(C)C(O)c1ccc(SC(C)C)cc1 (stereo not given)	-4%	0.93µM*!	1.9µM*	-31%	3%
CCOc1ccc(NC(=S)N2CCC(c3nc4ccccc4[nH]3)CC2)cc1	-5%	-27%	-27%	-1%	-14%
Oc1ccc(Br)c(CN2CCN(c3ncc(Cc4ccccc4)cn3)CC2)c1	-22%	/	/	/	/
O=C(O)CSCC(=O)NCc1c(Cl)cccc1Oc1ccccc1	10%	21%	6%	-1%	-2%
CCOC(=O)c1c(CN2CCCCC2)n(C)c2cc(Br)c(OC)cc12	-10%	3.3µM*	?	-1%	-24%
CCN1CCN(C(=O)CS(=O)(=O)Cc2nc(-c3ccccc3C)oc2C)CC1	-5%	29%	49%	5%	-20%
O=C(CN1C(=O)C2CC=C(Cl)CC2C1=O)Nc1ccc(C(=O)O)cc1 (stereo not given)	4%	13µM*	20%	4%	-24%
CCOC(=O)c1c(C)[nH]c(C)c1C(=O)COC(=O)/C=C/c1ccc(Cl)cc1	-15%	9.3µM*	?	-14%	-2%
CC(NC(=O)c1ccco1)C(c1cccs1)N1CCN(c2ccccc2F)CC1 (stereo not given)	-5%	/	?	-54%	1%
CCn1cc(CNCc2ccc(OCC(O)CN(C)Cc3ccccc3)cc2)cn1 (stereo not given)	-4%	?	?	2%	-16%[57.1 µM]
CN(C)c1ccc(N=Nc2ccccc2C(=O)OCC(=O)Nc2ccccc2C(F)(F)F)cc1	14µM*	9.3µM*	?	?	-15%
O=C(Nc1ccc(F)cc1)Nc1nnc(Cc2ccccc2)s1	2%	4.7µM*	?	15%	0%
CCCc1nc2ccc([N+](=O)[O-])cc2[nH]1	4%	10µM*	14%	-4%	/
CCOP(=O)(OCC)C(Nc1cccc([N+](=O)[O-])c1)c1ccc(OC)cc1 (stereo not given)	-15%	?	?	-7%	2%
Cc1c(C=O)c(C=O)c(C)n1Cc1ccccc1	21%	5.2µM*	/	-176%	-19%
Cc1cccc(NC(=O)c2cc(-c3ccco3)nc3ccccc23)n1	?	20%	-16%	-1%	20µM*
O=C(NCCCN1CCOCC1)c1cc(-c2ccc(Cl)s2)nc2ccccc12	1%	?	17µM*	/	2%
CC(C)(C)OC(=O)N1CCN(C(=O)c2[nH]cnc2C(=O)N[C@@H](Cc2ccccc2)C(=O)OCc2ccccc2)CC1	129%	?	?	-35%	-10%
